# Active and inactive are the calls of the source. Where a call stands in place of a potency, no number is given. Calls follow the shape of the dose curve; as a rule, active = well fitted activation curve with a large enough effect; inconclusive = small, poorly fitted or top-dose-only effect; inactive = flat fitted curve, though single readings scatter.
# Assay: Cellular Toxicity (caspase-3) SK-N-SH (AID 661)
# Conditions: SK-N-SH caspase-3 activation, qHTS; caspase-3 activation: at 91.7 µM (top of the series), DMSO as zero, staurosporine as full
# Source text: NIH Chemical Genomics Center [NCGC]
# NIH Molecular Libraries Screening Centers Network [MLSCN]
# National Institutes of Environmental Health Sciences [NIEHS]
# National Toxicology Program [NTP]
# We have developed a 1536-well cell-based assay for quantitative high throughput screening (qHTS) against a number of cell lines to determine in vitro caspase 3/7 activity of small molecules. This particular assay uses the SK-N-SH cell line which is derived from human neuroblastoma.
# NCGC Assay Protocol Summary:
# The Caspase-Glo 3/7 assay (Promega) is a homogeneous method to measure caspase-3 and caspase-7 activities in cultured cells. The quantitation of caspase 3/7 activity is based on the cleavage of a peptide-aminoluciferin substrate. After caspase cleaves the substrate the free aminoluciferin is liberated and serves as the substrate of luciferase, which generates the light. The luminescent signal is proportional to amount of caspase 3/7 activity present.
# Using the Caspase-Glo 3/7 assay, the amount of caspase 3/7 activity was measured in the SK-N-SH cell line with complete culture medium following compound treatment for 16 hours. The assay was performed in opaque white 1536-well plates. In the screen, tamoxifen and staurosporine were used as positive controls. Library compounds were measured for their ability to cause the activation of caspase 3/7 in the cell line, as reflected by an increase in luminescence signal, in a concentration-dependent manner. Data were normalized to the controls for basal activity (DMSO only) and 100% stimulation (10 uM staurosporine). AC50 values were determined from concentration-response data modeled with the standard Hill equation.
# qHTS protocol for caspase 3/7 assay in SK-N-SH cells
# [Step] [Parameter] [Value] [Description]
# 1. Reagent; 5 uL; 1500 SK-N-SH cells/well
# 2. Time; 5 hr; 37 °C incubation
# 4. Controls; 23 nL; Tamoxifen 0.23 uM to 100 uM & staurosporine 1.4 pM to 100 uM
# 5. Time; 16 hr; 37 °C incubation
# 6. Reagent; 5 uL; Caspase-Glo 3/7 reagent
# 7. Time; 1 hr; Room Temperature
# 8. Detection; Luminescence; Viewlux plate reader
# Keywords: caspase 3/7, apoptosis, SK-N-SH cell line, luminescence, NTPHTS, NTPHTS_NCGC, NIEHS, EPA, DSSTox, MLSMR, MLSCN, NIH Roadmap, qHTS, NCGC
# Potency is read from the fitted curve at half-maximal effect.
Compound,Potency,caspase-3 activation
O=C(O)C(Cl)(Cl)Cl,inactive,
O=[N+]([O-])c1ccccc1,inactive,
CCOC(=O)c1ccccc1C(=O)OCC,inactive,
C[C@H]1CCC[C@H](O)CCCCCc2cc(O)cc(O)c2C(=O)O1,inactive,
CCCCCCCCOC(=O)c1ccccc1C(=O)OCCCCCCCC,inactive,
CC(C)(C)c1cc(O)ccc1O,inactive,
O=C1C=CC(=O)C=C1,inactive,
CCCCCl,inactive,
Clc1ccccc1Cl,inactive,
ClCC1CO1 (stereo unspecified),inactive,
Oc1cc(Cl)c(Cl)cc1Cl,inactive,
[O]=[Cr](=[O])([OH])[O][Cr](=[O])(=[O])[OH],20 µM (active),80.2% (active)
O=[N+]([O-])c1ccc(F)c([N+](=O)[O-])c1,inactive,
CC(C)Nc1ccc(Nc2ccccc2)cc1,inactive,
O=C1CCO1,inactive,
O=CC=O,inactive,
ClC(Cl)(Cl)Cl,inactive,
O=Cc1ccco1,inactive,
C[C@]12CCC(=O)C[C@@H]1CC[C@@H]1[C@@H]2CC[C@]2(C)[C@@H](O)CC[C@@H]12,inactive,
NNC(N)=O,inactive,
[Cl-].[Cl-].[Hg+2],inactive,
CC(C)CCON=O,inactive,
[O]=[Cd],inactive,
O=C/C=C/c1ccccc1,inactive,
C[C@H]1CC[C@@H]2[C@@H](C)[C@H]3[C@H](C[C@H]4[C@@H]5CC=C6CC(O[C@@H]7O[C@H](CO)[C@H](O)[C@H](O[C@@H]8O[C@H](CO)[C@@H](O)[C@H](O)[C@H]8O)[C@H]7O[C@H]7O[C@@H](C)[C@H](O)[C@@H](O)[C@H]7O)CC[C@]6(C)[C@H]5CC[C@]34C)N2C1 (stereo partly specified),inactive,
ClC=C(Cl)Cl,inactive,
S=C=S,inactive,
COc1ccc2c(c1OC)C(=O)OC2C1c2cc3c(cc2CCN1C)OCO3 (stereo unspecified),inactive,
COC1=CC(=O)O[C@@H](/C=C/c2ccccc2)C1,inactive,
C=CCN=C=S,inactive,

# Source: PubChem BioAssay (NCATS)
